Laboratory results as given in PubChem BioAssay (NCATS).
Results filed as inconclusive are left out. A call without a number means that no potency is given here. The source made the active and inactive calls. Unless noted, calls come from the whole dose curve; as a rule, active = well fitted inhibition curve with a large enough effect; inconclusive = small, poorly fitted or top-dose-only effect; inactive = flat fitted curve, though single readings scatter.

Tests used:
[1] = qHTS drug screen for cell cycle checkpoint inhibitors in PARPi-resistant BRCA-mutant ovarian cancer cell lines. (AID 1963452; calls by dose curve); conditions: PEO1/OlaR viability, CellTiter-Glo luminescence, 96 h, stronger effect = lower value
How it was run: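 PEO1, PEO4 and PEO1/OlaR ovarian cancer cells, 600 per well, exposed 96 h at 37C to a dilution series. Viability read by CellTiter-Glo luminescence, normalized to DMSO and empty wells; activity summarized as Z-AUC.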

[2] = qHTS for identification of novel therapeutic agents for treatment of microphthalmiaassociated transcription factor (MiT) renal cell carcinoma (RCC) (AID 1963991); conditions: CellTiter-Glo, 48 h, stronger effect = lower value
How it was run: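 UOK109/UOK124/UOK145 (TFE3 fusions, three partners); 500 cells/well; MIPE v4.0, 1912 cpds, 11 conc.; 48 h, 37 C; CellTiter-Glo, 15 min RT; lum. Norm.: DMSO 100%, empty 0%.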

[3] = qHTS profiling for inhibitors of Plasmodium falciparum proliferation (AID 504749); note: nearly all actives have a fitted effect of over 60% in size; conditions: P. falciparum in erythrocytes, SYBR Green DNA, 72 h, at 28.7 µM (top of the series)
How it was run: (§1)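 P. falciparum-infected erythrocytes (0.3% parasitemia, 2.5% hematocrit) incubated with compound 72 h at 37 C, 5% CO2. Parasite DNA detected by SYBR Green after lysis, overnight at room temperature; normalised to 0.29 uM artemisinin and DMSO.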

3D7 = test: as above; conditions: P. falciparum in erythrocytes, SYBR Green DNA, 72 h; series mostly up to 28.7 µM
How it was run: as §1

7G8 = test: as above; conditions: P. falciparum in erythrocytes, SYBR Green DNA, 72 h; series mostly up to 28.7 µM
How it was run: as §1

AA1029 = test: as above; conditions: P. falciparum in erythrocytes, SYBR Green DNA, 72 h; series mostly up to 28.7 µM
How it was run: as §1

AS120 = test: as above; conditions: P. falciparum in erythrocytes, SYBR Green DNA, 72 h; series mostly up to 28.7 µM
How it was run: as §1

ATS189 = test: as above; conditions: P. falciparum in erythrocytes, SYBR Green DNA, 72 h; series mostly up to 28.7 µM
How it was run: as §1

ATS95 = test: as above; conditions: P. falciparum in erythrocytes, SYBR Green DNA, 72 h; series mostly up to 28.7 µM
How it was run: as §1

C2A = test: as above; conditions: P. falciparum in erythrocytes, SYBR Green DNA, 72 h; series mostly up to 28.7 µM
How it was run: as §1

CP185 = test: as above; conditions: P. falciparum in erythrocytes, SYBR Green DNA, 72 h; series mostly up to 28.7 µM
How it was run: as §1

CP191 = test: as above; conditions: P. falciparum in erythrocytes, SYBR Green DNA, 72 h; series mostly up to 28.7 µM
How it was run: as §1

CP192 = test: as above; conditions: P. falciparum in erythrocytes, SYBR Green DNA, 72 h; series mostly up to 28.7 µM
How it was run: as §1

CP194 = test: as above; conditions: P. falciparum in erythrocytes, SYBR Green DNA, 72 h; series mostly up to 28.7 µM
How it was run: as §1

CP201 = test: as above; conditions: P. falciparum in erythrocytes, SYBR Green DNA, 72 h; series mostly up to 28.7 µM
How it was run: as §1

CP203 = test: as above; conditions: P. falciparum in erythrocytes, SYBR Green DNA, 72 h; series mostly up to 28.7 µM
How it was run: as §1

CP211 = test: as above; conditions: P. falciparum in erythrocytes, SYBR Green DNA, 72 h; series mostly up to 28.7 µM
How it was run: as §1

[4] = measured here: PEO1 parental Z-AUC
[5] = TFE3-RCC UOK109 viability, measured here: UOK109 Z-AUC
[6] = TFE3-RCC viability, measured here: UOK124 Z-AUC
[7] = TFE3-RCC viability, measured here: UOK145 Z-AUC

For `CC(C)(C)C(=O)Oc1ccc(S(=O)(=O)Nc2ccccc2C(=O)NCC(=O)O)cc1`, the Z-AUC [1] was 1.22 (inactive), the Z-AUC [1, 4] was 0.948 and the Z-AUC ([1]; measured here: PEO4 Z-AUC) was 1.16. It also gave a z-score [2, 5] of 0.584, a z-score [2, 6] of 0.0353 and a z-score [2, 7] of 0.435. For the same compound, the activity, negative = inhibition ([3]; parasite line A) was -0.829% (inactive), the activity, negative = inhibition ([3]; parasite line B) was 7.95% (inactive) and the Potency (3D7) was “inactive”. For the same compound, the Potency (7G8) was “inactive”, the Potency (AA1029) was “inactive” and the Potency (AS120) was “inactive”. For the same compound, the Potency (ATS189) was “inactive”, the Potency (ATS95) was “inactive” and the Potency (C2A) was “inactive”. The Potency (CP185) was “inactive”, the Potency (CP191) was “inactive” and the Potency (CP192) was “inactive”. For the same compound, the Potency (CP194) was “inactive”, the Potency (CP201) was “inactive” and the Potency (CP203) was “inactive”. For the same compound, the Potency (CP211) was “inactive”.

For `NS(=O)(=O)c1cc2c(cc1Cl)NCNS2(=O)=O`, the Z-AUC [1] was 1.17 (inactive), the Z-AUC [1, 4] was 1.34 and the Z-AUC ([1]; measured here: PEO4 Z-AUC) was 1.57. The z-score [2, 5] was 0.106, the z-score [2, 6] was 0.843 and the z-score [2, 7] was 0.437. The activity, negative = inhibition ([3]; parasite line A) was 1.79% (inactive), the activity, negative = inhibition ([3]; parasite line B) was 14.1% (inactive) and the Potency (3D7) was “inactive”. The Potency (7G8) was “inactive”, the Potency (AA1029) was “inactive” and the Potency (AS120) was “inactive”. The Potency (ATS189) was “inactive”, the Potency (ATS95) was “inactive” and the Potency (C2A) was “inactive”. For the same compound, the Potency (CP185) was “inactive”, the Potency (CP191) was “inactive” and the Potency (CP192) was “inactive”. For the same compound, the Potency (CP194) was “inactive”, the Potency (CP201) was “inactive” and the Potency (CP203) was “inactive”. For the same compound, the Potency (CP211) was “inactive”.
